# According to the supplement of paper PMC3334620:
# The full ranking holds about 33,000 sequences; the median of “E-score (-0.5 to 0.5)” is about -0.036, and the highest 2% start at about 0.37. Many of the other results were omitted from the sample, so the highest values are more common in it than they were.
# Biological target: T1, Yer064c (UniProt P40041)
# T1 sequence: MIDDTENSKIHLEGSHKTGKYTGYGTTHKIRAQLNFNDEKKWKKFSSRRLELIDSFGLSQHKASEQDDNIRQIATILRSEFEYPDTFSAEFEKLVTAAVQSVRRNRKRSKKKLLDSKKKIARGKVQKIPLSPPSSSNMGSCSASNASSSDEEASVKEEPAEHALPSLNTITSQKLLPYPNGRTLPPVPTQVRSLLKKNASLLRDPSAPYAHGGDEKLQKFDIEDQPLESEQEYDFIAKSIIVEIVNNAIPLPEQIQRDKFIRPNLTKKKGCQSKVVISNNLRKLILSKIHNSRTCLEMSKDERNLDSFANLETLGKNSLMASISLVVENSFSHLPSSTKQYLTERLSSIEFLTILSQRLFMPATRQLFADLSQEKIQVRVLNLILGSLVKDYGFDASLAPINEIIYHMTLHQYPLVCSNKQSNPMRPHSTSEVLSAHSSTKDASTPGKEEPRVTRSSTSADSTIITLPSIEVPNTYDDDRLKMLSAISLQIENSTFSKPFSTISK
# Assay: PBM E-score (8-mer binding enrichment) (E-score (-0.5 to 0.5)); higher = stronger / more preferred TF binding
# Conditions: protein concentration: 200 nM; construct: GST-full length
# How it was run: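 The E-score, a modified Wilcoxon-Mann-Whitney statistic, was computed by the Universal PBM Analysis Suite for every ungapped eight-base word pooled with its reverse complement. Scans behind it were normalised with masliner after bound GST-tagged yeast transcription factors were detected with fluorescent anti-GST. The proteins, at about 100-200 nM, had been applied to universal all-10-mer Agilent arrays made double-stranded by primer extension.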
row,Sequence,PBM E-score
1,CCGTAGTC,0.394
2,ACGGCGGA,-0.0257
3,TACTATCA,0.0134
4,GGGTCAGA,0.00219
5,CGGCCCGA,-0.157
6,ACCAACGA,-0.0117
7,ACTCAATG,0.302
8,GTCAGTCA,0.451
9,CAGGAGTA,0.0894
10,CAAATCTC,0.0434
11,GGGTAAAC,0.0204
12,GAGAAGCC,-0.201
13,CACTACAC,-0.0592
14,ACATGAGC,0.046
15,ACCTGAAA,-0.0522
16,CCTGACTC,0.481
17,CAAACAGA,0.0255
18,CCGGCTGA,0.165
19,AGCTGACC,-0.078
20,ACCTGACC,-0.13
21,ACGACTCA,0.477
22,CCTGGAAG,-0.1
23,ACTCATTG,0.382
24,CCCTCTGC,-0.226
25,AGTCGTAA,0.378

row,Sequence,PBM E-score
1,AAATCCCA,-0.203
2,AGTCATCC,0.49
3,CTCTTTGC,-0.0733
4,GGACTCAA,0.409
5,CGACTCCC,0.404
6,CGTCGTGC,-0.106
7,GATTTGGA,0.0961
8,CACGAGTG,-0.125
9,CGACTATA,0.374
10,GAAGATCA,0.02
11,ATTGAGTG,0.149
12,ATTCCATA,-0.0291
13,CCGTTTGA,0.0399
14,AGTCTTCC,0.432
15,ATAGAACC,0.0363
16,CCGCTTAC,0.026
17,GGTCATCA,0.228
18,CACGACTG,0.238
19,CTCCGTGC,-0.156
20,CCTACGAA,-0.211
21,AAAGACCA,-0.029
22,TCCCCCGA,-0.176
23,ACTTAGTC,0.435
24,GGCGGCCC,-0.0657
25,ACGAGTCG,0.383

row,Sequence,PBM E-score
1,AAGTTTCT,0.0369
2,AAGTGATG,0.0804
3,GCAGATGC,-0.257
4,CAGATGAC,0.215
5,TAGGCGAA,-0.0147
6,CGTCATAC,0.192
7,CCGTAGTA,-0.15
8,AACTAAGC,0.0808
9,CGGTTGAC,0.0774
10,AATGACGA,0.0304
11,TGGGCGAA,0.0204
12,ACTCACCT,0.338
13,AGTCGTGG,0.373
14,GGCCGGAA,-0.146
15,GGCTAGAA,0.00723
16,CTTTGTAA,0.173
17,TGAGCTAA,0.189
18,ACGATTAG,0.152
19,TACTAGCA,0.0217
20,TCAGCGAA,0.186
21,CGTCAACA,-0.189
22,GCCAAGGC,-0.214
23,CGAGGGAA,-0.0997
24,CAAGACTC,0.429
25,CCTGAGGC,-0.16

row,Sequence,PBM E-score
1,CGCCCTTC,-0.212
2,TAAGACAA,-0.0363
3,GCTTGTAC,-0.18
4,CAGTCAGA,0.361
5,GCGGAGTA,-0.0756
6,CATGACGA,0.0513
7,CACGACAC,-0.043
8,CACCGTTA,0.0864
9,CAGAGTCA,0.469
10,GATTCTCA,0.221
11,CGCACAAG,0.0388
12,TCGAGTAA,0.11
13,GTGGTGGA,-0.14
14,CGTAATCA,0.42
15,GGCGCGAA,-0.0884
16,AGCGATCA,-0.0759
17,GACAGTTA,-0.103
18,CAGTCACG,0.413
19,CGTATCGA,-0.111
20,GTACTCAC,0.387
21,TACTACCA,0.00773
22,GGAATCAC,0.418
23,CATGAATG,0.197
24,CTAGTCGA,0.214
25,ATTCATCG,0.205

row,Sequence,PBM E-score
1,GTGTGCGA,0.0296
2,CTATAGTA,0.0624
3,AATGACCA,0.0838
4,AATCACGC,0.391
5,ATGTCATA,0.013
6,GCGACTGA,0.31
7,GCACTGAC,0.131
8,ATTGAGTC,0.479
9,CCGTCTCA,0.0264
10,CCACGTTC,-0.218
11,ACGCGACG,-0.164
12,GTCGTCAC,0.142
13,CAAAAGAG,0.0455
14,ATAGTCAC,0.481
15,CAAACGAC,0.0734
16,GTAAGGTA,0.00781
17,AATACCAA,-0.0127
18,GATTCAGC,0.258
19,CACGACGC,-0.163
20,ATTCATGG,0.224
21,ATGAAAGG,-0.0528
22,TGTGCTAA,0.0249
23,GCTCATAC,-0.0113
24,GATCACCC,0.00825
25,ATTCATCC,0.119

row,Sequence,PBM E-score
1,AAGACTCA,0.48
2,ACTGTGAC,0.397
3,ATCATTTA,0.327
4,AGAAGGGG,-0.324
5,CCAAGCTC,-0.22
6,GGCGAATA,-0.0639
7,TGCGGACA,-0.121
8,CGAGTCGA,0.271
9,GTCACAAC,0.213
10,CCATAGTC,0.396
11,GGTCAAAA,0.0441
12,CCTGAGGA,0.00765
13,GACGGCCC,-0.375
14,CCTCTGTA,-0.108
15,ACTAACAC,0.315
16,AGTCAGCG,0.453
17,ATGATTAG,0.438
18,CTCACAAA,0.232
19,ATCGCTGA,0.0828
20,ATGAGTGC,0.226
21,GGATTCAA,0.18
22,ATATGCAG,0.196
23,AGGCTACG,-0.232
24,ACCTGGCA,-0.145
25,AGTCATGC,0.487

row,Sequence,PBM E-score
1,CACTAACA,0.0977
2,CGCCCGAC,-0.0703
3,ACATAGTG,0.0787
4,CGTAATTA,-0.00543
5,CTAAGTAA,0.204
6,ATCGCCTG,-0.012
7,CCGACTCC,0.339
8,ACTAAGTC,0.376
9,CCAGAGTC,0.38
10,CAATAGTG,0.0438
11,GGCCGTCA,-0.262
12,GGCGACGA,-0.226
13,AGACTAAT,0.389
14,TGACTTAA,0.435
15,ACGAGTTG,-0.0661
16,ACAACGGT,-0.116
17,ATTCACTG,0.138
18,ATCAAATC,0.21
19,GAAAATAA,0.133
20,GGTACTTA,-0.0396
21,AGACTCCG,0.367
22,AGTGATAT,-0.134
23,CCAGAATC,0.0913
